Experimental data reported in the supplement of paper PMC10849652.
About 7,900 targets were measured; listed, in parts, are those with a hit and a random draw of the rest. About 0.6% of all pairs of compound and target were hits.

Experiments:
Assay in all cases: log2 fold change, soluble protein after heating vs DMSO (PISA); higher = thermal stabilisation; K562 cells, 10 uM, 30 min; active = over 0.2 and 3.5 SD of the protein, either way, in both replicates (recomputed)
[1] = compound: CC1=C(C=C(C=C1)NC(=O)C2=CC(=CC=C2)C(C)(C)C#N)NC3=CC4=C(C=C3)N=CN(C4=O)C
Summary of the method: (§1)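 Quantification of soluble protein used TMTpro 16plex LC-MS/MS, with channel sums equalised. Samples were the supernatant after 21,000xg for 90 min of pooled aliquots from K562 cells (2×10^6 cells/mL) treated with 10 μM compound for 30 min, heated for 3 min over 48°C-58°C, and extracted in PBS with 0.5% NP-40 at 4°C. Values, from duplicates, describe thermal stability against control samples on a log2 fold-change scale.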

[2] = compound: CC1=C(C=C(C=C1)NC(=O)C2=CC(=CC=C2)N(C)C)NC(=O)C3=CC=C(C=C3)O
Summary of the method: as §1

[3] = compound: CC1=CC=C(C=C1)SC2=C3C=C(SC3=CN=C2)C(=O)N
Summary of the method: as §1

[4] = compound: CC1=NC(=CC=C1)C2=C(N=C(N2)C(C)(C)C)C3=CC4=NC=CN=C4C=C3
Summary of the method: as §1

Nexturastat A = compound: CCCCN(Cc1ccc(C(=O)NO)cc1)C(=O)Nc1ccccc1 [Nexturastat A]
Summary of the method: as §1

vemurafenib = compound: CCCS(=O)(=O)Nc1ccc(F)c(C(=O)c2c[nH]c3ncc(-c4ccc(Cl)cc4)cc23)c1F [vemurafenib]
Summary of the method: as §1

[5] = compound: CCCS(=O)(=O)Nc1ccc(F)c(C(=O)c2c[nH]c3ncc(Cl)cc23)c1F
Summary of the method: as §1

[6] = compound: CCCc1cc(C)[nH]c(=O)c1CNC(=O)c1cc(-c2ccnc(N3CCN(C)CC3)c2)cc2c1cnn2C(C)C
Summary of the method: as §1

givinostat = compound: CCN(CC)Cc1ccc2cc(COC(=O)Nc3ccc(C(=O)NO)cc3)ccc2c1 [givinostat]
Summary of the method: as §1

barasertib = compound: CCN(CCCOc1ccc2c(Nc3cc(CC(=O)Nc4cccc(F)c4)[nH]n3)ncnc2c1)CCOP(=O)(O)O [barasertib]
Summary of the method: as §1

[7] = compound: CC[C@@H]1C(=O)N(C)c2cnc(Nc3ccc(C(=O)NC4CCN(C)CC4)cc3OC)nc2N1C1CCCC1
Summary of the method: as §1

volasertib = compound: CC[C@@H]1C(=O)N(C)c2cnc(Nc3ccc(C(=O)N[C@H]4CC[C@H](N5CCN(CC6CC6)CC5)CC4)cc3OC)nc2N1C(C)C [volasertib]
Summary of the method: as §1

[8] = compound: CC[C@H](C)N1C=C(C2=C(C=C(C=C21)C3=CN=C(C=C3)N4CCNCC4)C(=O)NCC5=C(C=C(NC5=O)C)C)C
Summary of the method: as §1

epoxomicin = compound: CC[C@H](C)[C@@H](C(=O)N[C@@H]([C@@H](C)O)C(=O)N[C@@H](CC(C)C)C(=O)[C@]1(CO1)C)NC(=O)[C@H]([C@@H](C)CC)N(C)C(=O)C [epoxomicin]
Summary of the method: as §1

[9] = compound: CCn1c(C(=O)N(C2CC2)C2CC2)cc2c3c(ncn3C)c(Nc3cc(C)n(C)n3)nc21
Summary of the method: as §1

[10] = compound: CCn1cc(-c2ccnc3[nH]c(-c4cccc(CN(C)C)c4)cc23)c(-c2ccc(NC(=O)N(C)C)cc2)n1
Summary of the method: as §1

[11] = compound: CN(C)CC(=O)Nc1ccc2[nH]c(=O)c3ccccc3c2c1
Summary of the method: as §1

rosiglitazone = compound: CN(CCOC1=CC=C(C=C1)C[C@H]2C(=O)NC(=O)S2)C3=CC=CC=N3 (racemic) [rosiglitazone]
Summary of the method: as §1

[12] = compound: CN1C2=C(C3=C1C(=O)N(N=C3)CC4=CC(=CC=C4)N)SC(=C2)S(=O)C
Summary of the method: as §1

[13] = compound: CN1CCC(CNc2ccc3ncc(-c4cccc(OC(F)(F)F)c4)n3n2)CC1
Summary of the method: as §1

Measured: log2 fold change

AGPAT1 (UniProt Q99943)
inactive: [1] -0.037 | [2] -0.029 | [3] -0.014 | [4] -0.03 | Nexturastat A -0.052 | vemurafenib 0.017 | [5] -0.004 | [6] 0.004 | givinostat 0.005 | barasertib 0.047 | [7] -0.032 | [8] 0.015 | epoxomicin -0.056 | [9] -0.007 | [10] -0.006 | [11] 0.032 | rosiglitazone -0.011 | [12] -0.102
active: volasertib -0.243 | [13] 0.315

AFG1L (UniProt Q8WV93)
UniProt Q8WV93, sequence (Q8WV93 whole entry, looked up): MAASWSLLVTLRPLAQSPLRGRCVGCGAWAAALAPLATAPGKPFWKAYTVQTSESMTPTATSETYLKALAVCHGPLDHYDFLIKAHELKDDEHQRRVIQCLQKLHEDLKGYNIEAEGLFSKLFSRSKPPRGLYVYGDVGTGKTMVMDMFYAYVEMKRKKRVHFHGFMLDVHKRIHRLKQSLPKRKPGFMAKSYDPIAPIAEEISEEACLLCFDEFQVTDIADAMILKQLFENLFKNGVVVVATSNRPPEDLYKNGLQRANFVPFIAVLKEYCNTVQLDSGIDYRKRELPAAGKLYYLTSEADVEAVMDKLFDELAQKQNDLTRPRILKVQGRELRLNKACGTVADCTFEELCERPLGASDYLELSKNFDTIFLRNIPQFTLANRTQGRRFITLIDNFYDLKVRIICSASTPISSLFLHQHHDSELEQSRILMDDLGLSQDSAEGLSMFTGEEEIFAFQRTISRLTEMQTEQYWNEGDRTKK
inactive: [1] 0.036 | [2] 0.037 | [3] 0.042 | [4] 0.015 | Nexturastat A -0.122 | vemurafenib 0.115 | [5] 0.041 | [6] -0.018 | givinostat 0.013 | barasertib 0.01 | [7] 0.047 | volasertib -0.223 | [8] 0.207 | epoxomicin 0.035 | [9] 0.017 | [11] 0.063 | rosiglitazone 0.021 | [12] -0.122

BRD3 (UniProt Q15059)
UniProt Q15059, sequence (Q15059 whole entry, looked up): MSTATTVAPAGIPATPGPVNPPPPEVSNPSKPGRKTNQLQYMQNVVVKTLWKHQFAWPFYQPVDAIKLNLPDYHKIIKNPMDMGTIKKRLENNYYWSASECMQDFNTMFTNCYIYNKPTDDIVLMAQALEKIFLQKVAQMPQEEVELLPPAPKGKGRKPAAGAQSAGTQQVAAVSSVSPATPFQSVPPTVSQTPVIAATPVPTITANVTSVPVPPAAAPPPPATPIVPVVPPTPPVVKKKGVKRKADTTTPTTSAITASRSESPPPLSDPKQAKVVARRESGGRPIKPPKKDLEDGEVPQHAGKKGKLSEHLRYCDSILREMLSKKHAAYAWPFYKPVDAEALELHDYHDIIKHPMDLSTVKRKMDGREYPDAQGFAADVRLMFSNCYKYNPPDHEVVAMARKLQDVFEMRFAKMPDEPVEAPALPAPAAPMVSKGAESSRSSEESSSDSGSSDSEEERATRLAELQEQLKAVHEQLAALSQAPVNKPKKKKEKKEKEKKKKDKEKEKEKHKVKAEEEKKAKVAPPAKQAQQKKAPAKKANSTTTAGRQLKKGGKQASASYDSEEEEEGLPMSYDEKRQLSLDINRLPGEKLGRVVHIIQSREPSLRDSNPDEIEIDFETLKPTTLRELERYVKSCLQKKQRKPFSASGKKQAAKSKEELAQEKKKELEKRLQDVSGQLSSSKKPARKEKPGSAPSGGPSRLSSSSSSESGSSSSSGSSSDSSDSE
active: givinostat -0.842 | [7] 1.63 | volasertib 1.46 | [10] 0.681
inactive: [1] 0.261 | [2] 0.008 | [3] 0.035 | [4] -0.003 | vemurafenib 0.198 | [5] -0.048 | [6] -0.017 | barasertib -0.339 | [8] -0.088 | [9] -0.065 | [11] 0.073 | rosiglitazone 0.019 | [12] -0.143 | [13] 0.106

AMD1 (UniProt P17707)
inactive: [1] 0.013 | [2] -0.142 | [3] 0.049 | [4] 0.078 | Nexturastat A -0.048 | vemurafenib -0.126 | [5] 0.041 | [6] -0.027 | givinostat 0.07 | barasertib 0.016 | [7] 0.061 | volasertib -0.098 | [8] 0.099 | epoxomicin 0.057 | [9] -0.073 | [10] -0.033 | [11] -0.101 | rosiglitazone 0.089 | [13] -0.091

ACTBL2 (UniProt Q562R1)
inactive: [1] 0.238 | [2] 0.243 | [3] -0.385 | Nexturastat A -0.049 | vemurafenib 0.139 | [5] -0.41 | [6] 0.073 | givinostat -0.342 | barasertib 0.161 | [7] -0.121 | volasertib 0.153 | [8] -0.133 | epoxomicin -0.1 | [9] 0.05 | [10] 0.162 | [11] -0.3 | rosiglitazone 0.07 | [12] 0.011 | [13] 0.065

AASDH (UniProt Q4L235)
active: volasertib -0.445
inactive: [1] -0.001 | [2] 0.024 | [3] -0.043 | [4] -0.056 | Nexturastat A 0.179 | vemurafenib 0.094 | [5] 0.103 | [6] 0.149 | givinostat 0.033 | barasertib 0.09 | [8] 0.141 | epoxomicin 0.028 | [9] -0.018 | [10] 0.149 | [11] 0.189 | rosiglitazone -0.044 | [12] -0.019 | [13] 0.004

BRD8 isoform 2 (UniProt Q9H0E9)
UniProt Q9H0E9, sequence (Q9H0E9 whole entry, looked up): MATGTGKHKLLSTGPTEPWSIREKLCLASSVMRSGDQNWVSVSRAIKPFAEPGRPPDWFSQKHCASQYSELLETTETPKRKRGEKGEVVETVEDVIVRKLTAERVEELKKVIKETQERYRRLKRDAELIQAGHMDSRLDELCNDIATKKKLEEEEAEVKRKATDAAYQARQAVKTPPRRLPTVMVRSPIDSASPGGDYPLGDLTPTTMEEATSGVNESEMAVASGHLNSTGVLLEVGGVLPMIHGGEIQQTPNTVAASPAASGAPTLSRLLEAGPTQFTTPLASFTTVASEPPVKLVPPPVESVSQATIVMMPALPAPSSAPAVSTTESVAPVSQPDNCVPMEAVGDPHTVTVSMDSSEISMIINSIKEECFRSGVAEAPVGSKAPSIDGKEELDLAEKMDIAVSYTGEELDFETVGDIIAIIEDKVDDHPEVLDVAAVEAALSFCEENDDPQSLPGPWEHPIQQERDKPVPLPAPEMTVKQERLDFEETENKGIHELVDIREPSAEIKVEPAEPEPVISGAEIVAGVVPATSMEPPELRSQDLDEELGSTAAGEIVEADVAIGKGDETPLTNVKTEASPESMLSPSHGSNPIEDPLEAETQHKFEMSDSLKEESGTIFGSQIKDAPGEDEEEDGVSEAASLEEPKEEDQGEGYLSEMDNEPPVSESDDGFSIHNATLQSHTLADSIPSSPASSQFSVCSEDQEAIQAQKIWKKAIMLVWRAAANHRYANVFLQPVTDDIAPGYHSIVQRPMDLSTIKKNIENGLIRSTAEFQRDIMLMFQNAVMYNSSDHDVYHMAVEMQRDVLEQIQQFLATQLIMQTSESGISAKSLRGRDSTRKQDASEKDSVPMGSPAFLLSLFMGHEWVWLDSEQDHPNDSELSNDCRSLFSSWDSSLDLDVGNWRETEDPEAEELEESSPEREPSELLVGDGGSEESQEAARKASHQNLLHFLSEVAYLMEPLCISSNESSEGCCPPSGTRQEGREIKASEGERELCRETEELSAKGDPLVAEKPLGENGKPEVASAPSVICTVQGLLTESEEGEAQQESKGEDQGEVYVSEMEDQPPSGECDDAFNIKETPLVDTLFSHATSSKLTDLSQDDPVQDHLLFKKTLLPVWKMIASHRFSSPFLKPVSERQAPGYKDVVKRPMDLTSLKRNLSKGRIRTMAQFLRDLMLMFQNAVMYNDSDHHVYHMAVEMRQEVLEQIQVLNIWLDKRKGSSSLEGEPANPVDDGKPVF
inactive: [1] -0.013 | [2] -0.333 | [3] -0.044 | [4] -0.023 | Nexturastat A -0.023 | vemurafenib 0.183 | [5] 0.06 | givinostat -0.126 | barasertib -0.039 | [7] 0.036 | volasertib 0.025 | epoxomicin -0.105 | [9] -0.045 | [10] 0.219 | rosiglitazone -0.018 | [12] 0.087 | [13] -0.327
active: [11] 0.432

ATF7 isoform 6 (UniProt P17544)
UniProt P17544, sequence (P17544 whole entry, looked up): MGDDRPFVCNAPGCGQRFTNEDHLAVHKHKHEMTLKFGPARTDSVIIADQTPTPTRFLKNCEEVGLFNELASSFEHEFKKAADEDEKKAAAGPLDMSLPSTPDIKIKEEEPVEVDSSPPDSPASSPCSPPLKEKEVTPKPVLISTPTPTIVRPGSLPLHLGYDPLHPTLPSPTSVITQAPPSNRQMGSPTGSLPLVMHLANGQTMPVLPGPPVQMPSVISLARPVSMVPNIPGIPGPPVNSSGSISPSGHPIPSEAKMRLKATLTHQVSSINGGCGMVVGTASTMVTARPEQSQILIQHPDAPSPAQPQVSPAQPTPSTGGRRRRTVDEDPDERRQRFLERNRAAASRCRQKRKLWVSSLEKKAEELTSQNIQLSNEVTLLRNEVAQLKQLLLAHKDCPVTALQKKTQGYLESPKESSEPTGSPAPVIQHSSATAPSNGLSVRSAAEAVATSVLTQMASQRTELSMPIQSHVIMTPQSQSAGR
inactive: [1] 0.465 | [2] -0.163 | [3] -0.155 | [4] -0.085 | Nexturastat A -0.042 | vemurafenib 0.045 | [5] 0.239 | [6] -0.032 | givinostat -0.131 | barasertib -0.033 | volasertib -0.014 | [8] 0.041 | epoxomicin -0.028 | [9] 0.007 | [11] 0.03 | rosiglitazone -0.011 | [12] -0.06

ASS1 (UniProt P00966)
inactive: [1] -0.073 | [2] -0.015 | [3] -0.06 | Nexturastat A 0.023 | vemurafenib -0.042 | [5] 0.003 | [6] 0.004 | givinostat 0.031 | barasertib -0.063 | [7] 0.02 | volasertib 0.024 | [8] 0.412 | epoxomicin 0.025 | [9] -0.024 | [10] 0.04 | [11] -0.072 | rosiglitazone 0.071 | [12] 0.025 | [13] -0.005

ABITRAM (UniProt Q9NX38)
UniProt Q9NX38, sequence (Q9NX38 whole entry, looked up): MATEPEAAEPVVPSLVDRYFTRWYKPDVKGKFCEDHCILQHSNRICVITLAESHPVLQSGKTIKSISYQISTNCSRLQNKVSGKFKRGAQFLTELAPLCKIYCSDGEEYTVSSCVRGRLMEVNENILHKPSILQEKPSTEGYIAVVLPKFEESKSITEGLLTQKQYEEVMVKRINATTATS
inactive: [1] 0.011 | [2] -0.036 | [3] 0.062 | [4] 0.027 | Nexturastat A -0.114 | vemurafenib 0 | [5] 0.095 | [6] -0.252 | barasertib 0.03 | [7] 0.033 | volasertib -0.11 | [8] 0.088 | epoxomicin 0.055 | [10] 0.137 | [11] 0.051 | rosiglitazone 0.139 | [12] -0.034 | [13] -0.093

BRD4 (UniProt O60885)
active: Nexturastat A -0.451 | [7] 1.89 | volasertib 2.02 | [10] 0.597
inactive: [1] 0.245 | [2] -0.272 | [3] 0.071 | vemurafenib 0.046 | [5] -0.003 | [6] 0.017 | givinostat -0.252 | barasertib 0.021 | [8] -0.007 | epoxomicin 0.136 | [9] -0.016 | [11] 0.169 | rosiglitazone -0.01 | [12] -0.09 | [13] -0.062

AIF1 (UniProt P55008)
active: epoxomicin -0.727
inactive: [1] -0.042 | [2] -0.039 | [3] -0.056 | Nexturastat A 0.048 | vemurafenib -0.112 | [5] 0 | givinostat -0.057 | barasertib -0.102 | volasertib 0.047 | [9] 0.078 | [11] 0.01 | rosiglitazone -0.045

BTBD6 (UniProt Q96KE9)
UniProt Q96KE9, sequence (Q96KE9 whole entry, looked up): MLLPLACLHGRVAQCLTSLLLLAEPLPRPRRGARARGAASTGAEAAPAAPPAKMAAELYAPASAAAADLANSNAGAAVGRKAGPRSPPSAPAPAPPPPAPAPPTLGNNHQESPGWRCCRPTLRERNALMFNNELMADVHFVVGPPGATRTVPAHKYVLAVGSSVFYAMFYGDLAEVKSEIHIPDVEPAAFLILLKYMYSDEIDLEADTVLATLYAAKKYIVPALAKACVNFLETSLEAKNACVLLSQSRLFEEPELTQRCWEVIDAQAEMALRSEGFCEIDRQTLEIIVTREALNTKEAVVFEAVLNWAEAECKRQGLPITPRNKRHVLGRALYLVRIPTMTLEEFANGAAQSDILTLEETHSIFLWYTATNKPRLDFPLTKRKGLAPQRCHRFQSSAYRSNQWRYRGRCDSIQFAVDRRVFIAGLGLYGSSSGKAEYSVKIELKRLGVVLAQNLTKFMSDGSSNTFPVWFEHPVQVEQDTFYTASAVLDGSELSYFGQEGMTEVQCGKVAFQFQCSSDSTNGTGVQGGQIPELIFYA
inactive: [1] -0.061 | [2] -0.108 | [3] 0.003 | Nexturastat A 0.531 | vemurafenib 0.002 | [5] 0.007 | [6] -0.017 | givinostat 0.358 | barasertib -0.017 | [7] 0.017 | volasertib 0.001 | [8] -0.033 | epoxomicin -0.059 | [9] -0.163 | [10] -0.356 | [11] 0.066 | rosiglitazone 0 | [12] -0.112 | [13] -0.021

ADPRH (UniProt P54922)
inactive: [1] 0.014 | [2] -0.008 | [3] -0.002 | [4] -0.134 | Nexturastat A 0.015 | vemurafenib 0.071 | [5] -0.037 | [6] -0.005 | givinostat 0.025 | barasertib -0.036 | volasertib 0.108 | [8] 0.036 | epoxomicin -0.04 | [9] -0.067 | [10] 0.097 | [11] 0.1 | rosiglitazone 0.141 | [13] -0.313

BDH2 (UniProt Q9BUT1)
inactive: [1] -0.051 | [2] -0.085 | [3] 0.086 | [4] 0.016 | [5] -0.077 | [6] -0.019 | givinostat -0.033 | barasertib -0.019 | volasertib -0.126 | [9] 0 | [10] 0.005 | [11] 0.367 | rosiglitazone 0.001 | [12] -0.028 | [13] -0.033
active: vemurafenib 0.447

ARL1 (UniProt P40616)
inactive: [1] 0.057 | [2] -0.012 | [3] 0.162 | [4] 0.054 | Nexturastat A -0.119 | vemurafenib 0.037 | [5] 0.116 | [6] 0.071 | givinostat 0.07 | barasertib 0.007 | [7] 0.072 | volasertib -0.113 | [8] 0.023 | epoxomicin 0.028 | [9] 0.014 | [10] -0.05 | [11] 0.025 | rosiglitazone 0.032 | [12] -0.157 | [13] 0.059

ARHGAP4 isoform 2 (UniProt P98171)
UniProt P98171, sequence (P98171 whole entry, looked up): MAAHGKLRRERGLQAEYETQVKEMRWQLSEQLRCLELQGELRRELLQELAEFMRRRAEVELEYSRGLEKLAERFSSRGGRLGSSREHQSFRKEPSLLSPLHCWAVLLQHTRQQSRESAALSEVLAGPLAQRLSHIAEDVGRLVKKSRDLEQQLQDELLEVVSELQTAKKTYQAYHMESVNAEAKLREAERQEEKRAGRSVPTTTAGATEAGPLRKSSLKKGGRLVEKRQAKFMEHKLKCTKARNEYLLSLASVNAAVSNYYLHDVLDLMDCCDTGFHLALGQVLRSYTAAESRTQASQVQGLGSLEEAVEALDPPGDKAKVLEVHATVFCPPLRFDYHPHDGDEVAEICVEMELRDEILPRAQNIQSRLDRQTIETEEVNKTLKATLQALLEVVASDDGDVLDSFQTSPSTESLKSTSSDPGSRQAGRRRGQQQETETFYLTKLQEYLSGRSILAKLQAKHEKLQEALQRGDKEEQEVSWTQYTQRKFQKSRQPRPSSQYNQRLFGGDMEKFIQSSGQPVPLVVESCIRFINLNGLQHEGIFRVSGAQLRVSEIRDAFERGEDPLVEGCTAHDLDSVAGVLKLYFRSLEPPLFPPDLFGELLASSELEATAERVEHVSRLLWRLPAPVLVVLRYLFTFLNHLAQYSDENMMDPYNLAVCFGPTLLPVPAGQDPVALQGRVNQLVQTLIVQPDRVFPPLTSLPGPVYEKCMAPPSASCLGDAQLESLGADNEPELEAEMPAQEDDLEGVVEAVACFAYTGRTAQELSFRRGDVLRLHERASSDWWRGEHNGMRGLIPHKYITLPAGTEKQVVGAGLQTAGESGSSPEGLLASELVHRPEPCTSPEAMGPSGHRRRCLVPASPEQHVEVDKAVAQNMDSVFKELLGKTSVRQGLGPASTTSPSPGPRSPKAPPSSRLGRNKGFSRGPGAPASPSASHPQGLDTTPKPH
active: [12] 0.757
inactive: [1] -0.14 | [2] 0.039 | [3] -0.08 | vemurafenib 0.047 | [5] -0.049 | [6] -0.194 | givinostat 0.034 | barasertib -0.466 | [7] -0.044 | volasertib -0.112 | [8] 0.048 | [9] -0.048 | [11] 0.036 | rosiglitazone 0.293

APOH (UniProt P02749)
UniProt P02749, sequence (P02749 whole entry, looked up): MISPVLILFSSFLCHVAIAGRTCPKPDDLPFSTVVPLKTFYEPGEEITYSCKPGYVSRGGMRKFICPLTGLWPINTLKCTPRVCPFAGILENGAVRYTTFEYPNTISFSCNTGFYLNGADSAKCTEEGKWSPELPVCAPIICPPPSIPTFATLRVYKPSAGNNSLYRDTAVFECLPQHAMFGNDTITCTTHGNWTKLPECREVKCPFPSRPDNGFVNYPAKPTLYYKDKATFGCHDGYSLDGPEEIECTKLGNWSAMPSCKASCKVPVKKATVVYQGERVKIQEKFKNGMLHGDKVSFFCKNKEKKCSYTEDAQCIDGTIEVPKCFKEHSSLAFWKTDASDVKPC
inactive: [1] -0.346 | [2] 0.265 | [3] 0.055 | [4] 0.192 | vemurafenib 0.225 | [5] -0.063 | [6] -0.611 | givinostat 0.046 | barasertib -0.203 | [7] -0.397 | volasertib -0.443 | [8] -0.167 | [9] -0.171 | [10] 0.078 | [11] -0.141 | rosiglitazone -0.048 | [12] 0.48 | [13] 0.077
